According to PubChem BioAssay (Tox21):
Inconclusive results are not listed. Calls of active or inactive are those of the source. Unless noted, calls come from the whole dose curve; as a rule, active = well fitted curve in the direction sought with a large enough effect in the repeat runs; inconclusive = weak or mixed curves; inactive = no such curve, though single readings can be large; an effect the other way counts as inactive or inconclusive.

Legend:
[1] = target: Luciferin 4-monooxygenase (Photinus pyralis) (UniProt P08659); test: qHTS assay to identify small molecule inhibitors of firefly luciferase (AID 1224835); note: nearly all actives have a fitted effect of over 25% in size
Luciferin 4-monooxygenase (Photinus pyralis), sequence (P08659 whole entry, looked up): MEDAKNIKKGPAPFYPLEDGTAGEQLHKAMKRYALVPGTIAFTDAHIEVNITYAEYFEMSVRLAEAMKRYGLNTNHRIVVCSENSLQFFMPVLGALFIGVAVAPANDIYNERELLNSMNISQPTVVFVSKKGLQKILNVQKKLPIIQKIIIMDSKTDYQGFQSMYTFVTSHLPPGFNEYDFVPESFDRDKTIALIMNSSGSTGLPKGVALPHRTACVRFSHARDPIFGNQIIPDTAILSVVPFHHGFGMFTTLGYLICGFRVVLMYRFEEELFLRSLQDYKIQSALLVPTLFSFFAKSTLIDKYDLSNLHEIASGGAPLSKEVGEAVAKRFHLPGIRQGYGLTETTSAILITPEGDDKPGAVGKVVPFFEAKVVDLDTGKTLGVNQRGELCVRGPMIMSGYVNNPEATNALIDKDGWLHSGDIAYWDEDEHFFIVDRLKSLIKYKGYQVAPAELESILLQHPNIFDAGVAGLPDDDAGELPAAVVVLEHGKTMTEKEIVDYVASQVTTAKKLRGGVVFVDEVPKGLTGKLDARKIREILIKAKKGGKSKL
In short: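 Quantitative HTS format; KM concentrations of both substrates. Purified P. pyralis FLuc activity quantified from luminescence images.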

[2] = qHTS assay to identify small molecule agonists of the constitutive androstane receptor (CAR) signaling pathway - cell viability counter screen (AID 1224836); note: nearly all actives have a fitted effect of over 45% in size
In short: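 Using CellTiter-Fluor, viability of HepG2 cells harbouring hCAR and CYP2B6-2.2kb was measured following 23 h incubation with a 15-concentration compound series plus PK11195 (0.75 uM final).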

[3] = qHTS assay to identify small molecule antagonists of the constitutive androstane receptor (CAR) signaling pathway - cell viability counter screen (AID 1224837); note: nearly all actives have a fitted effect of over 45% in size
In short: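 HepG2 cells stably carrying hCAR and CYP2B6-2.2kb reporter, stimulated with 50 nM CITCO and compounds at 15 concentrations for 23 h at 37 C. Viability measured by CellTiter-Fluor fluorescence.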

[4] = target: Nuclear receptor subfamily 1 group I member 3 (Homo sapiens) (UniProt Q14994); test: qHTS assay to identify small molecule antagonists of the constitutive androstane receptor (CAR) signaling pathway (AID 1224838); note: nearly all actives have a fitted effect of over 40% in size; note: potency is the fitted concentration of half-maximal effect
Nuclear receptor subfamily 1 group I member 3 (Homo sapiens), sequence (Q14994 whole entry, looked up): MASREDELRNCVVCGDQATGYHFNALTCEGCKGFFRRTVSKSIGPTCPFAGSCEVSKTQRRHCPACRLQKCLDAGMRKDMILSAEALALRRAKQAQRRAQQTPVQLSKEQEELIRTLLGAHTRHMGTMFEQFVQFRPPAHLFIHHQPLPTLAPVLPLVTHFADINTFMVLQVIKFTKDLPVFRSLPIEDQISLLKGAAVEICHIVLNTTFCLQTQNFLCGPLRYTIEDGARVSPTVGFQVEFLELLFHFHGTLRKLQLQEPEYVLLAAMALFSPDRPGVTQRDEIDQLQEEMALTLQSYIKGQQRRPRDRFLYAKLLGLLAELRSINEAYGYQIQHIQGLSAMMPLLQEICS
In short: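 HepG2 cells stably carrying hCAR and a CYP2B6-2.2kb luciferase reporter, seeded 4 hrs before compound (15 concentrations). Stimulated with 50 nM CITCO for 24 hr at 37 C. ONE-Glo luminescence read after 30 min at room temperature.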

[5] = target: Nuclear receptor subfamily 1 group I member 3 (Homo sapiens) (UniProt Q14994); test: qHTS assay to identify small molecule agonists of the constitutive androstane receptor (CAR) signaling pathway (AID 1224839); note: nearly all actives have a fitted effect of over 15% in size; note: potency is the fitted concentration of half-maximal effect
In short: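 Double-stable HepG2 cells (hCAR, CYP2B6-2.2kb) seeded 4 h before compound addition. Exposure 24 h with 0.75 uM PK11195 final. Luciferase detected by ONE-Glo.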

[6] = qHTS assay to identify small molecule antagonists of the estrogen related receptor signaling pathway with the pleiotropic PPARgamma coactivator (PGC) from Tox21 10K library - cell viability counter screen (AID 1224840; active = well fitted cell-killing curve with a large enough effect in the repeat runs, not every such curve was filed as active; note: nearly all actives have a fitted effect of over 40% in size)
In short: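 PGC/ERR cells (2,000/well) plated 6 h, then compound-treated for 17.5 h at 37 C. Viability measured by CellTiter-Fluor fluorescence after 30 min at 37 C, multiplexed with the pathway assay.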

[7] = qHTS assay to identify small molecule agonists of the estrogen related receptor signaling pathway with the pleiotropic PPARgamma coactivator (PGC) from Tox21 10K library (AID 1224842); note: nearly all actives have a fitted effect of over 15% in size
In short: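 PGC/ERR reporter cells (NTP line) were seeded 2,000 per well, rested 6 h at 37 C/5% CO2, then pin-dosed with compounds in DMSO for 18 h at 37 C; luciferase read by One-Glo luminescence after 30 min at room temperature.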

[8] = target: Thyrotropin receptor (Homo sapiens) (UniProt P16473); test: qHTS assay to identify small molecule agonists of the thyroid stimulating hormone receptor (TSHR) signaling pathway (AID 1224843; calls by dose curve; note: nearly all actives have a fitted effect of over 45% in size; note: potency is the fitted concentration of half-maximal effect)
Thyrotropin receptor (Homo sapiens), sequence (P16473 whole entry, looked up): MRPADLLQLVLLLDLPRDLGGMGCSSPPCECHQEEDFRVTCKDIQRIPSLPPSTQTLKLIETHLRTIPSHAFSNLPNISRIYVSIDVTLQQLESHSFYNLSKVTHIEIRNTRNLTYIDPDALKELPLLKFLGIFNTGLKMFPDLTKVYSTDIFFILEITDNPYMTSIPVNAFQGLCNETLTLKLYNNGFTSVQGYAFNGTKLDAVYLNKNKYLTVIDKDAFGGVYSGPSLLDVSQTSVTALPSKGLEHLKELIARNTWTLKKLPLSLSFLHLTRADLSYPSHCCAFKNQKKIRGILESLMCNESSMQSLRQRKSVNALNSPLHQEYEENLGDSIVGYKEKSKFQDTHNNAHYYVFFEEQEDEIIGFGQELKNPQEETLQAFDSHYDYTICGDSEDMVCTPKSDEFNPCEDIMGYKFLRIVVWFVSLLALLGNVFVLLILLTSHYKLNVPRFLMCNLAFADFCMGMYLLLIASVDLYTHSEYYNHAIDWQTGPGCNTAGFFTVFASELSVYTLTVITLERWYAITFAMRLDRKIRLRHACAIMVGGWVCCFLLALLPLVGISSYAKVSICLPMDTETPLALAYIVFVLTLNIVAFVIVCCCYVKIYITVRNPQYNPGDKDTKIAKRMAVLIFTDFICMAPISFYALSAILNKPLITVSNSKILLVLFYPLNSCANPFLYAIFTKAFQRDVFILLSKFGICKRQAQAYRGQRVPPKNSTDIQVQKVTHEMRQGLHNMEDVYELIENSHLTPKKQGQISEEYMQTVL
In short: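 Cell line HEK293 with TSHR; density 800/well. Exposure 30 min RT. Readout HTRF cAMP (cAMP-d2/anti-cAMP-cryptate), 1 h RT before reading.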

[9] = qHTS assay to identify small molecule agonists of H2AX (AID 1224845; active = well fitted activation curve with a large enough effect in the signal ratio in the repeat runs, not every such curve was filed as active; the % refers to the signal ratio)
In short: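 Wild-type CHO-K1 cells plated overnight, then exposed 3 hr at 37C to compounds at 15 concentrations (0.76% DMSO). Lysed, then HTRF anti-pH2AX(S139)-cryptate/anti-H2AX-d2 detection after 24 hr at room temperature; emissions 665 and 620 nm.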

[10] = qHTS assay to identify small molecule agonists of the hypoxia (HIF-1) signaling pathway (AID 1224846; active = well fitted activation curve with a large enough effect in the signal ratio in the repeat runs, not every such curve was filed as active; the % refers to the signal ratio)
In short: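 HRE-bla ME-180 beta-lactamase reporter cells in medium with 0.5% dialyzed FBS, pre-incubated 5 h then exposed to compounds 17 h at 37C, 5% CO2; reporter induction read with CCF4-AM FRET substrate.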

[11] = qHTS assay to identify small molecule agonists of H2AX - cell viability counter screen (AID 1224847; calls by dose curve; note: top concentration of the series differs between compounds; nearly all actives have a fitted effect of over 30% in size)
In short: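 Quantitative HTS viability measurement: CHO-K1 wild-type cells in serum (10% FBS) medium, short 3 hr drug exposure at 37C with 0.76% DMSO, CellTiter-Glo luminescent detection.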

[12] = qHTS assay to identify small molecule antagonists of the estrogen related receptor (ERR) signaling pathway from Tox21 library (AID 1224848); note: nearly all actives have a fitted effect of over 50% in size
In short: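 Screening used an ERR reporter line supplied by NTP, exposed for 18 h at 37 C to library compounds delivered in DMSO. Signal was luciferase luminescence developed with ONE-Glo at room temperature for 30 min.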

[13] = qHTS assay to identify small molecule agonists of the estrogen related receptor (ERR) signaling pathway from Tox21 library (AID 1224849; calls by dose curve; note: nearly all actives have a fitted effect of over 15% in size); conditions: ERR reporter cell line, ONE-Glo luciferase, 18 h; at 92.4 µM (top of the series) unless noted
In short: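 ERR reporter cells (NTP line) pre-incubated 6 hours at 37 C, then exposed to compounds for 18 hours at 37 C. ONE-Glo luciferase luminescence was read after 30 minutes at room temperature.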

[14] = qHTS RealTime-Glo MT Cell Viability Assay in HepG2 cells - 24 hour (AID 1224867); note: nearly all actives have a fitted effect of over 50% in size
In short: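 Cell number in HepG2 cultures estimated from NanoLuc luminescence generated by metabolic reduction of a prosubstrate by living cells. The homogeneous, nonlytic format allowed repeated reads at 0, 8, 16, 24, 32 and 40 h of compound exposure.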

[15] = qHTS RealTime-Glo MT Cell Viability Assay in HEK293 cells - 32 hour (AID 1224868); note: top concentration of the series differs between compounds; nearly all actives have a fitted effect of over 50% in size
In short: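 Homogeneous bioluminescent viability format in HEK293 cells (600 cells/well). Following 5 h at 37 C/5% CO2, 23 nL compound was pintooled; the signal was measured repeatedly during 40 h incubation.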

[16] = A CellTox Green Cytotoxicity Assay to monitor cytotoxicity in HEK293 cells - 0 hour (AID 1224869); note: nearly all actives have a fitted effect of over 50% in size
In short: (§1)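 HEK293 cells, 600/well, were preincubated 5 hours and then exposed to compounds at 37 C for up to 40 hours. A cell-impermeant cyanine dye staining dead-cell DNA was read by fluorescence at 0, 8, 16, 24, 32 and 40 h time points.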

[17] = qHTS RealTime-Glo MT Cell Viability Assay in HepG2 cells - 40 hour (AID 1224870); note: nearly all actives have a fitted effect of over 50% in size
In short: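 HepG2 cells mixed with RealTime-Glo MT reagents (NanoLuc plus cell-permeant prosubstrate) were seeded at 600 cells/well, incubated 5 h at 37 C/5% CO2, then pinned with compounds in DMSO; nonlytic luminescence tracked viability during 40 h treatment.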

[18] = A CellTox Green Cytotoxicity Assay to monitor cytotoxicity in HEK293 cells - 40 hour (AID 1224871); note: nearly all actives have a fitted effect of over 45% in size
In short: as §1

[19] = qHTS assay to identify small molecule agonists of the hypoxia (HIF-1) signaling pathway - cell viability counter screen (AID 1224844; calls by dose curve; note: nearly all actives have a fitted effect of over 50% in size)
In short: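 HRE-bla ME-180 cells, 2,000/well in 0.5% dialyzed FBS medium, treated 17 h at 37C with compounds. Viability read in the same wells as the bla reporter, by CellTiter-Glo luminescence after 30 min at room temperature.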
% is set by controls: 0 for no effect and ±100 for the full control effect.

CC(C)(COCC1CO1)COCC1CO1 (configuration not stated)
inactive: Potency [1] | Potency [2] | Potency [3] | Potency [4] | Potency [5] | Potency [6] | Potency [7] | Potency [8] | Potency [9] | outcome [10] | Potency [11] | Potency [12] | activity change, positive = activation [13] -8.81% | Potency [14] | Potency [15] | Potency [16] | Potency [17] | Potency [18]

CN(C)CCc1c[nH]c2ccc(O)cc12
inactive: Potency [1] | Potency [2] | Potency [3] | Potency [4] | Potency [5] | Potency [6] | Potency [8] | Potency [19] | Potency [11] | Potency [14] | Potency [15] | Potency [16] | Potency [17] | Potency [18]

CN(CCCC(=O)c1cccnc1)N=O
inactive: Potency [1] | Potency [2] | Potency [3] | Potency [4] | Potency [5] | Potency [6] | Potency [8] | Potency [19] | Potency [9] | outcome [10] | Potency [11] | Potency [14] | Potency [16] | Potency [18]

CC(C)OS(C)(=O)=O
inactive: Potency [1] | Potency [2] | Potency [3] | Potency [4] | Potency [5] | Potency [6] | Potency [8] | Potency [19] | Potency [9] | outcome [10] | Potency [11] | Potency [14] | Potency [15] | Potency [16] | Potency [18]

Cc1cccc(OP(=O)(Oc2cccc(C)c2)Oc2cccc(C)c2)c1
inactive: Potency [1] | Potency [2] | Potency [3] | Potency [4] | Potency [6] | Potency [8] | Potency [19] | Potency [9] | outcome [10] | Potency [11] | Potency [14] | Potency [15] | Potency [16] | Potency [17] | Potency [18]
active: Potency [5] 30.6 µM

O=[N+]([O-])c1cc(Cl)ccc1Cl
inactive: Potency [1] | Potency [2] | Potency [3] | Potency [4] | Potency [5] | Potency [6] | Potency [8] | Potency [19] | Potency [9] | outcome [10] | Potency [11] | Potency [14] | Potency [15] | Potency [16] | Potency [17]

c1ccc2c(c1)[nH]c1cnccc12
inactive: Potency [1] | Potency [2] | Potency [3] | Potency [4] | Potency [5] | Potency [6] | Potency [8] | Potency [19] | Potency [9] | Potency [11] | Potency [14] | Potency [15] | Potency [16] | Potency [17] | Potency [18]

ClC1=C(Cl)[C@]2(Cl)[C@H]3[C@H]([C@H]4C=C[C@H]3C4)[C@@]1(Cl)C2(Cl)Cl
active: Potency [5] 13.7 µM | Potency [8] 9.69 µM
inactive: Potency [1] | Potency [2] | Potency [3] | Potency [4] | Potency [6] | Potency [19] | Potency [9] | outcome [10] | Potency [11] | Potency [14] | Potency [15] | Potency [16] | Potency [17]

CCCN(CC)CC1COC2(CCC(C(C)(C)C)CC2)O1 (configuration not stated)
inactive: Potency [1] | Potency [2] | Potency [3] | Potency [4] | Potency [5] | Potency [6] | Potency [8] | Potency [19] | Potency [9] | Potency [11] | Potency [14] | Potency [15] | Potency [16] | Potency [17]

CC(C)CCCCCOC(=O)c1ccccc1C(=O)OCCCCCC(C)C
inactive: Potency [1] | Potency [2] | Potency [3] | Potency [4] | Potency [5] | Potency [6] | Potency [8] | Potency [19] | Potency [9] | outcome [10] | Potency [11] | Potency [14] | Potency [15] | Potency [16] | Potency [18]

CC(O)C#N (configuration not stated)
inactive: Potency [1] | Potency [2] | Potency [3] | Potency [5] | Potency [6] | Potency [8] | Potency [19] | Potency [9] | outcome [10] | Potency [11] | Potency [14] | Potency [15] | Potency [16] | Potency [18]
active: Potency [4] 30.6 µM

CCCN(CCC)CCc1c[nH]c2ccccc12
inactive: Potency [1] | Potency [2] | Potency [3] | Potency [4] | Potency [5] | Potency [6] | Potency [8] | Potency [19] | Potency [9] | outcome [10] | Potency [14] | Potency [15] | Potency [16] | Potency [17] | Potency [18]

O=[N+]([O-])c1cc([N+](=O)[O-])c2ccccc2c1
inactive: Potency [1] | Potency [2] | Potency [3] | Potency [4] | Potency [6] | Potency [7] | Potency [8] | Potency [9] | outcome [10] | Potency [11] | activity change, positive = activation [13] -17.9% | Potency [15] | Potency [17]
active: Potency [5] 24.3 µM

NC(=O)CCl
inactive: Potency [1] | Potency [2] | Potency [3] | Potency [4] | Potency [5] | Potency [6] | Potency [8] | Potency [19] | Potency [9] | outcome [10] | Potency [11] | Potency [14] | Potency [15] | Potency [16] | Potency [17] | Potency [18]

CC(C)CCCCCCCOP(=O)(Oc1ccccc1)Oc1ccccc1
inactive: Potency [1] | Potency [2] | Potency [3] | Potency [4] | Potency [6] | Potency [7] | Potency [19] | Potency [9] | outcome [10] | activity change, positive = activation [13] -16.8% | Potency [14] | Potency [16] | Potency [17] | Potency [18]
active: Potency [5] 27.4 µM | Potency [8] 24.5 µM
